# Measured values taken from PubChem BioAssay AID720485 (Milwaukee Institute for Drug Discovery, 2013).
# The other results are listed elsewhere or left out. Values without a mark were called inactive.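 Rule for the calls: active = percent inhibition of 50% or more; inactive = the rest.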
# System: Hepatitis C virus NS3 helicase
# Assay: NS3h DNA-binding blockers re-examined – biochemical, fluorescence polarization, ChemBridge library, confirmation (AID 720485)
# Settings: NS3h binding to Cy5-dT15 DNA, at 100 µM, hits give high values
structure (smiles),measurement,value
CCOc1cc(C=C2C(=O)NC(=O)NC2=O)cc(Br)c1OCCOc1ccccc1C,inhibition,23.5%
